Inconclusive results are not listed. Activity calls are given as the source filed them. Unless noted, calls follow the shape of the dose curve; as a rule, active = well fitted curve in the direction sought with a large enough effect in the repeat runs; inconclusive = weak or mixed curves; inactive = no such curve, though single readings can be large; an effect the other way counts as inactive or inconclusive.
Assays:
[1] = qHTS assay to test for compound auto fluorescence at 535 nm (green) in HEK293 cells (AID 720680)
[2] = qHTS assay to test for compound auto fluorescence at 460 nm (blue) in HEK293 cell free culture (AID 720681)
How it was run: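 Blue fluorescence (Ex 405/Em 460 nm, triamterene-equivalent) was read immediately after pin transfer of compound or DMSO into medium (DMEM, 10% FBS) without cells.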

[3] = qHTS assay to test for compound auto fluorescence at 535 nm (green) in HEK293 cell free culture (AID 720682)
How it was run: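 Green-label autofluorescence (485 nm excitation, 535 nm emission) measured on compound added to cell-free culture medium (DMEM, 10% FBS). Output is expressed relative to fluorescein.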

[4] = qHTS assay to test for compound auto fluorescence at 590 nm (red) in HEK293 cell free culture (AID 720683)
How it was run: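 Red-channel autofluorescence of compounds in culture medium (DMEM, 10% FBS), no cells, measured at 540/590 nm. Rose Bengal sodium is the reference fluorophore for equivalence.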

[5] = qHTS assay to test for compound auto fluorescence at 590 nm (red) in HepG2 cell free culture (AID 720684)
How it was run: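 Cell-free; medium MEM + 10% FBS; compound or DMSO added by pintool; read Ex 540/Em 590 nm; Rose Bengal sodium as red reference fluorophore.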

[6] = qHTS assay to test for compound auto fluorescence at 460 nm (blue) in HepG2 cell free culture (AID 720685)
How it was run: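 Cell-free plates of MEM plus 10% FBS received 23 nL compound or DMSO vehicle; blue-channel (405/460 nm) intensity scored against triamterene as reference fluorophore.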

[7] = qHTS assay to test for compound auto fluorescence at 535 nm (green) in HepG2 cell free culture (AID 720686)
[8] = qHTS assay to test for compound auto fluorescence at 460 nm (blue) in HepG2 cells (AID 720687)
How it was run: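 Blue-channel autofluorescence (Ex/Em 405/460 nm, triamterene-equivalent) was measured after 1 hr compound exposure at 37 C, 5% CO2. Cells were HepG2, plated overnight at 37 C in MEM plus 10% FBS.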

[9] = target: Glucocorticoid receptor (Homo sapiens) (UniProt P04150); test: qHTS assay to identify small molecule agonists of the glucocorticoid receptor (GR) signaling pathway (AID 720691; active = well fitted activation curve with a large enough effect in the signal ratio in the repeat runs, not every such curve was filed as active; the % refers to the signal ratio)
How it was run: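 HeLa GR-bla reporter line; cells pre-incubated 4 h, compound in DMSO 18 h at 37 C; LiveBLAzer B/G FRET substrate 2 h RT; fluorescence intensity read-out.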

[10] = target: Glucocorticoid receptor (Homo sapiens) (UniProt P04150); test: qHTS assay to identify small molecule antagonists of the glucocorticoid receptor (GR) signaling pathway (AID 720692; active = well fitted inhibition curve with a large enough effect in the signal ratio in the repeat runs, not every such curve was filed as active; the % refers to the signal ratio)
How it was run: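 Read-out: beta-lactamase FRET substrate fluorescence, 2 h at room temperature, in HeLa cells stably carrying a GRE-driven bla reporter. Compounds were co-incubated with 5 nM dexamethasone agonist (final) for 18 h at 37 C.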

[11] = qHTS assay to identify small molecule antagonists of the glucocorticoid receptor (GR) signaling pathway - cell viability counter screen (AID 720693); also: nearly all actives have a fitted effect of over 55% in size
[12] = qHTS assay for identifying genotoxic compounds that show differential cytotoxicity against isogenic chicken DT40 cell lines with known DNA damage response pathways - wild type cell line (AID 743012); also: nearly all actives have a fitted effect of over 60% in size
How it was run: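 CellTiter-Glo luminescence readout of viability in wild type DT40 cells after 40 h compound exposure at 37 C/5% CO2; 300 cells/well; reagent incubated 30 min at room temperature before reading.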

[13] = qHTS assay for identifying genotoxic compounds that show differential cytotoxicity against isogenic chicken DT40 cell lines with known DNA damage response pathways - Rev3 mutant cell line (AID 743014); also: nearly all actives have a fitted effect of over 55% in size
[14] = qHTS assay to identify small molecule antagonists of the androgen receptor (AR) signaling pathway - cell viability counter screen (AID 743033; also: nearly all actives have a fitted effect of over 45% in size)
[15] = qHTS assay to identify small molecule antagonists of the androgen receptor (AR) signaling pathway using the MDA cell line - cell viability counter screen (AID 743041; also: nearly all actives have a fitted effect of over 45% in size)
How it was run: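 Viability read by CellTiter-Fluor fluorescence in the same wells as the antagonist screen, added after 15.5 h of a 16 h, 37C exposure. Human breast carcinoma MDA-kb2 AR-luc cells, compounds co-dosed with agonist R1881.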

[16] = qHTS assay for identifying genotoxic compounds that show differential cytotoxicity against isogenic chicken DT40 cell lines with known DNA damage response pathways - Rad54/Ku70 mutant cell line (AID 743015); also: nearly all actives have a fitted effect of over 60% in size
[17] = target: Androgen receptor (Homo sapiens) (UniProt P10275); test: qHTS assay to identify small molecule agonists of the androgen receptor (AR) signaling pathway (AID 743036; active = well fitted activation curve with a large enough effect in the signal ratio in the repeat runs, with a control signal flat, not every such curve was filed as active; the % refers to the signal ratio)
How it was run: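 AR-UAS-bla HEK293 cells, plated 4 h before dosing, were treated with compound for 16 h at 37C. beta-Lactamase reporter read after 2 h with LiveBLAzer B/G FRET substrate at room temperature.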

[18] = target: Androgen receptor (Homo sapiens) (UniProt P10275); test: qHTS assay to identify small molecule agonists of the androgen receptor (AR) signaling pathway using the MDA cell line (AID 743040; also: nearly all actives have a fitted effect of over 20% in size)
How it was run: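 Luciferase agonist assay: 16 h compound exposure at 37C without CO2 in MDA-kb2 AR-luc cells, whose MMTV promoter responds to both AR and GR. Luminescence measured after 30 min room-temperature incubation with ONE-Glo.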

[19] = target: Androgen receptor (Homo sapiens) (UniProt P10275); test: qHTS assay to identify small molecule antagonists of the androgen receptor (AR) signaling pathway using the MDA cell line (AID 743042; also: nearly all actives have a fitted effect of over 55% in size)
How it was run: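 Antagonist mode: compounds plus R1881 agonist added to MDA-kb2 AR-luc cells, incubated 16 h at 37C. Luciferase reporter luminescence quantified, with multiplexed CellTiter-Fluor readout for cell viability.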

[20] = target: Androgen receptor (Homo sapiens) (UniProt P10275); test: qHTS assay to identify small molecule antagonists of the androgen receptor (AR) signaling pathway (AID 743035; active = well fitted inhibition curve with a large enough effect in the signal ratio in the repeat runs, not every such curve was filed as active; the % refers to the signal ratio)
How it was run: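 AR-bla HEK293 reporter cells; 4 h settle at 37C/5% CO2; compound + R1881 agonist, 16 h at 37C; LiveBLAzer B/G FRET substrate 2 h RT; fluorescence intensity read. qHTS format.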
% is scaled to controls: 0 for no effect and ±100 for the full control effect.

Sequence of Glucocorticoid receptor (Homo sapiens) (P04150 whole entry, looked up): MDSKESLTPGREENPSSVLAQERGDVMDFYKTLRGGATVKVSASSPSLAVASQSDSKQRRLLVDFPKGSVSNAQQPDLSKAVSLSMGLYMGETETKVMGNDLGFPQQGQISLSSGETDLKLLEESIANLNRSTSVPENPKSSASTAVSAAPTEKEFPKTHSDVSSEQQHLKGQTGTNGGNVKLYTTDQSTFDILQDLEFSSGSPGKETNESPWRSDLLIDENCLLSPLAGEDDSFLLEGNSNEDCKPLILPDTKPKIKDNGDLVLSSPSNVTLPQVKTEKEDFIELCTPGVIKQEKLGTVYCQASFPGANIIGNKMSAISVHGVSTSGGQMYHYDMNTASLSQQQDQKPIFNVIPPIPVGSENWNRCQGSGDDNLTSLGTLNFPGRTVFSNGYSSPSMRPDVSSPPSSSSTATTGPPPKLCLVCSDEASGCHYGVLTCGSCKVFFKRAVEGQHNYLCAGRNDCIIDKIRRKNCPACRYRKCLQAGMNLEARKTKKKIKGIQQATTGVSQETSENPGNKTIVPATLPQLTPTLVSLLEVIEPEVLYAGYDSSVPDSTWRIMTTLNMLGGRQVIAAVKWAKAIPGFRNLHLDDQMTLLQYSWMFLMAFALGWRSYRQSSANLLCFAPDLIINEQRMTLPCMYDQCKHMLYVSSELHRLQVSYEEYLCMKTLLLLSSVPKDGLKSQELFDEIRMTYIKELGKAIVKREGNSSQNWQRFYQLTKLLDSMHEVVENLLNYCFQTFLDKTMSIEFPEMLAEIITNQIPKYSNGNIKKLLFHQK
Sequence of Androgen receptor (Homo sapiens) (P10275 whole entry, looked up): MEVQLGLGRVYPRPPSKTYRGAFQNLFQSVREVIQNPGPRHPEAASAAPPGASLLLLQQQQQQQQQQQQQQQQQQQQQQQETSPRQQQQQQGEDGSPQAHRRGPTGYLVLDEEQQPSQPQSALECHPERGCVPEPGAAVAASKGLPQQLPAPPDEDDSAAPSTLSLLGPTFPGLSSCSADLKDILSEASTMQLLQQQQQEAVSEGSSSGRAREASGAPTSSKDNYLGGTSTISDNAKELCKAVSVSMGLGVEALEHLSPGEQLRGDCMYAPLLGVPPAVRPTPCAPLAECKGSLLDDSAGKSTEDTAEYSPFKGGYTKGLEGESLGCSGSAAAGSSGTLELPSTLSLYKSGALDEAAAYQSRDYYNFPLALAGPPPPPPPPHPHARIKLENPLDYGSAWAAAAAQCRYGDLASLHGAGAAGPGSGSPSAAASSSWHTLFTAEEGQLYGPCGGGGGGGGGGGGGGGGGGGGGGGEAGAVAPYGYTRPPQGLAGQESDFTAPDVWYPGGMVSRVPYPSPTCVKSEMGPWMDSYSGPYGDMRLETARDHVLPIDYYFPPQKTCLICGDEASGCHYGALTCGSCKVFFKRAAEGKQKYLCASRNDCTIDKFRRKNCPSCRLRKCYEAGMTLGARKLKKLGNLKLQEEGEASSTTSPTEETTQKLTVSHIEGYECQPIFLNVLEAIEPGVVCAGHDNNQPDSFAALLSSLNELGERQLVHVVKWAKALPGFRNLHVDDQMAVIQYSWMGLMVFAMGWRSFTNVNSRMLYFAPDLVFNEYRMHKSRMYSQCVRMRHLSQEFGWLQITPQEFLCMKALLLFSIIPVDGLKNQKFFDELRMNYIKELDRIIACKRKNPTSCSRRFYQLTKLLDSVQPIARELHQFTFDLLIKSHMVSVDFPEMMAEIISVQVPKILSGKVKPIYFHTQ

CCCCCCCCCOCC1CO1 (stereo unspecified)
inactive: outcome [1] | outcome [2] | outcome [3] | outcome [4] | outcome [5] | outcome [6] | outcome [7] | outcome [8] | Potency [9] | outcome [10] | Potency [11] | Potency [12] | Potency [13] | outcome [14] | outcome [15]

CCCCCCCC/C=C\CCCCCCCC(=O)OC[C@@H](O)[C@H]1OC[C@H](O)[C@H]1O
inactive: outcome [1] | outcome [2] | outcome [3] | outcome [4] | outcome [5] | outcome [6] | outcome [7] | outcome [8] | Potency [9] | outcome [10] | Potency [11] | Potency [12] | Potency [13] | outcome [14] | outcome [15]

CCCCC(=O)N(C)C
inactive: outcome [1] | outcome [2] | outcome [3] | outcome [4] | outcome [5] | outcome [6] | outcome [7] | outcome [8] | Potency [9] | outcome [10] | Potency [11] | Potency [12] | Potency [13] | outcome [14] | outcome [15]

NC(=O)NC(=O)Cc1ccccc1
inactive: outcome [1] | outcome [2] | outcome [3] | outcome [4] | outcome [5] | outcome [6] | outcome [7] | outcome [8] | Potency [9] | outcome [10] | Potency [11] | Potency [12] | Potency [13] | Potency [16] | outcome [15]

Nc1ccc(S(=O)(=O)NC(=O)c2ccccc2)cc1
inactive: fluorescence, % of fluorescein [1] -0.0049% [at 18.6 µM] | fluorescence, % of fluorescent control [2] -0.0169% [at 18.6 µM] | activity change [3] 0.0575% [at 18.6 µM] | fluorescence, % of fluorescent control [4] -0.201% [at 18.6 µM] | fluorescence, % of Rose Bengal [5] -0.0804% [at 18.6 µM] | fluorescence, % of fluorescent control [6] -0.0907% [at 18.6 µM] | fluorescence, % of fluorescein control [7] -0.0092% [at 18.6 µM] | fluorescence, % of fluorescent control [8] -0.0228% [at 18.6 µM] | Potency [9] | outcome [10] | Potency [11] | Potency [12] | Potency [16] | outcome [14] | outcome [15]

CCCCC(CC)COC(=O)c1ccccc1 (stereo unspecified)
inactive: outcome [1] | outcome [2] | outcome [3] | outcome [4] | outcome [5] | outcome [6] | outcome [7] | outcome [8] | Potency [9] | outcome [10] | Potency [11] | Potency [12] | Potency [13] | outcome [14] | outcome [15]

NC(Cc1c[nH]c2ccccc12)C(=O)O (stereo unspecified)
inactive: outcome [1] | outcome [2] | outcome [3] | outcome [4] | outcome [5] | outcome [6] | outcome [7] | outcome [8] | Potency [9] | outcome [10] | Potency [11] | Potency [12] | Potency [13] | outcome [14] | outcome [15]

CC(C)c1ccccc1O
inactive: outcome [1] | outcome [2] | outcome [3] | outcome [4] | outcome [5] | outcome [6] | outcome [7] | outcome [8] | Potency [9] | outcome [10] | Potency [11] | Potency [12] | Potency [13] | outcome [14] | outcome [15]

OCCCCCCCl
inactive: outcome [1] | outcome [2] | outcome [3] | outcome [4] | outcome [5] | outcome [6] | outcome [7] | outcome [8] | Potency [9] | outcome [10] | Potency [11] | Potency [12] | Potency [13] | outcome [14] | outcome [15]

COC(/C=C(\C)CCC=C(C)C)OC
inactive: outcome [1] | outcome [2] | outcome [3] | outcome [4] | outcome [5] | outcome [6] | outcome [7] | outcome [8] | Potency [9] | outcome [10] | Potency [11] | Potency [13] | outcome [14]

COc1cc([N+](=O)[O-])ccc1N
inactive: outcome [1] | outcome [2] | outcome [3] | outcome [4] | outcome [5] | outcome [6] | outcome [7] | outcome [8] | Potency [9] | outcome [10] | Potency [11] | Potency [12] | Potency [16] | outcome [14] | outcome [17] | outcome [18] | outcome [19]

CCC(=O)c1ccc(O)cc1
inactive: outcome [1] | outcome [2] | outcome [3] | outcome [4] | outcome [5] | outcome [6] | outcome [7] | outcome [8] | Potency [9] | outcome [10] | Potency [11] | Potency [12] | Potency [13] | outcome [14] | outcome [15]

Nc1ccc(S(=O)(=O)Nc2ccccn2)cc1
inactive: fluorescence, % of fluorescein [1] 0.0233% [at 18.6 µM] | fluorescence, % of fluorescent control [2] -0.0806% [at 18.6 µM] | activity change [3] 0.0547% [at 18.6 µM] | fluorescence, % of fluorescent control [4] 0.101% [at 18.6 µM] | fluorescence, % of Rose Bengal [5] 0.012% [at 18.6 µM] | fluorescence, % of fluorescent control [6] -0.12% [at 18.6 µM] | fluorescence, % of fluorescein control [7] -0.0379% [at 18.6 µM] | fluorescence, % of fluorescent control [8] 0.149% [at 18.6 µM] | Potency [9] | outcome [10] | Potency [11] | Potency [12] | Potency [13] | outcome [14] | Potency [20] | outcome [18] | outcome [15] | outcome [19]

Nc1c(NC/C=C\COc2cc(CN3CCCCC3)ccn2)c(=O)c1=O
inactive: outcome [1] | outcome [2] | outcome [3] | outcome [4] | outcome [5] | outcome [6] | outcome [7] | outcome [8] | Potency [9] | outcome [10] | Potency [11] | Potency [12] | Potency [13] | outcome [14] | outcome [15]

CCCCCCCCCCCCCC(=O)OC
inactive: outcome [1] | outcome [2] | outcome [3] | outcome [4] | outcome [5] | outcome [6] | outcome [7] | outcome [8] | Potency [9] | outcome [10] | Potency [11] | Potency [12] | outcome [14] | Potency [20] | outcome [17] | outcome [18] | outcome [15] | outcome [19]

Cc1cc(C)cc([N+](=O)[O-])c1
inactive: outcome [1] | outcome [2] | outcome [3] | outcome [4] | outcome [5] | outcome [6] | outcome [7] | outcome [8] | Potency [9] | outcome [10] | Potency [11] | Potency [12] | Potency [13] | outcome [14] | outcome [15]

COc1ccc(NS(=O)(=O)c2ccc(N)cc2)nn1
inactive: fluorescence, % of fluorescein [1] -0.0152% [at 18.6 µM] | fluorescence, % of fluorescent control [2] 0.201% [at 18.6 µM] | activity change [3] -0.0484% [at 18.6 µM] | fluorescence, % of fluorescent control [4] -0.041% [at 18.6 µM] | fluorescence, % of Rose Bengal [5] -0.359% [at 18.6 µM] | fluorescence, % of fluorescent control [6] -0.109% [at 18.6 µM] | fluorescence, % of fluorescein control [7] -0.0862% [at 18.6 µM] | fluorescence, % of fluorescent control [8] 0.0805% [at 18.6 µM] | Potency [9] | outcome [10] | Potency [11] | Potency [12] | Potency [16] | outcome [14] | outcome [15]
